Laboratory results: PubChem BioAssay (NCI)
About 83,000 compounds went through this panel and 20% of them were active in at least one assay; those are over-represented in the sample as a whole.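 Assay: single dose, 48 h. Readout: percent growth (0 = no net growth; negative = cell death). Active: <10.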 Activity calls are given as the source filed them.

How the values were obtained:
Experiment in all cases: NCI-60 one-dose screen, 48 h (100 = growth as untreated, 0 = no growth, -100 = all killed)
Conditions in all cases: 10 µM unless noted
NCI-H23 lung = tested on: NCI-H23 lung
NCI-H226 lung = tested on: NCI-H226 lung
NCI-H322M lung = tested on: NCI-H322M lung
HOP-62 NSCLC = tested on: HOP-62 NSCLC
NCI-H460 lung = tested on: NCI-H460 lung
HOP-92 NSCLC = tested on: HOP-92 NSCLC
NCI-H522 lung = tested on: NCI-H522 lung
A549/ATCC NSCLC = tested on: A549/ATCC NSCLC
786-0 renal = tested on: 786-0 renal
COLO 205 colon = tested on: COLO 205 colon
DU-145 prostate = tested on: DU-145 prostate
K-562 leukemia = tested on: K-562 leukemia
MALME-3M melanoma = tested on: MALME-3M melanoma
MDA-MB-231 breast = tested on: MDA-MB-231 breast
RXF 393 renal = tested on: RXF 393 renal
SF-268 CNS = tested on: SF-268 CNS
SF-295 CNS = tested on: SF-295 CNS
SF-539 CNS = tested on: SF-539 CNS
UACC-257 melanoma = tested on: UACC-257 melanoma
M14 melanoma = tested on: M14 melanoma

Measured: growth

CCCC(O)Cn1ncc(C(=O)OCC)c1NC(=O)NCc1cccc(F)c1 (stereo not given)
inactive: NCI-H23 lung 91.2% | NCI-H226 lung 112% | NCI-H322M lung 93% | HOP-62 NSCLC 100% | NCI-H460 lung 107% | HOP-92 NSCLC 71.3% | NCI-H522 lung 58.6% | A549/ATCC NSCLC 88.4% | 786-0 renal 73.4% | COLO 205 colon 111% | DU-145 prostate 99.4% | K-562 leukemia 68.6% | MALME-3M melanoma 97.6% | MDA-MB-231 breast 103% | RXF 393 renal 120% | SF-268 CNS 98.4% | SF-295 CNS 93.3% | SF-539 CNS 94.8% | UACC-257 melanoma 85.2% | M14 melanoma 80.5%

O=C(/C=C/c1ccccc1)Nc1ncc(Cc2ccccc2)s1
active: NCI-H460 lung 2.22% | NCI-H522 lung -4.58% | COLO 205 colon 8.42% | SF-295 CNS -10.7% | SF-539 CNS -22.2% | M14 melanoma 5.78%
inactive: NCI-H23 lung 24.8% | NCI-H226 lung 60.3% | NCI-H322M lung 31.4% | HOP-62 NSCLC 13.7% | HOP-92 NSCLC 85.7% | A549/ATCC NSCLC 22.1% | 786-0 renal 24.5% | DU-145 prostate 16% | K-562 leukemia 10.5% | MALME-3M melanoma 44.3% | MDA-MB-231 breast 33.4% | RXF 393 renal 10.9% | SF-268 CNS 39.4% | UACC-257 melanoma 48.3%

CCn1cc(C(=O)NN=C2CCCCCC2)c(=O)c2ccc(C)nc21
inactive: NCI-H23 lung 89.5% | NCI-H226 lung 82% | NCI-H322M lung 88.7% | HOP-62 NSCLC 94.8% | NCI-H460 lung 92.4% | HOP-92 NSCLC 80.7% | NCI-H522 lung 75.3% | A549/ATCC NSCLC 82.6% | 786-0 renal 87.2% | COLO 205 colon 97.8% | DU-145 prostate 89.2% | K-562 leukemia 72% | MALME-3M melanoma 97.1% | MDA-MB-231 breast 87.1% | RXF 393 renal 100% | SF-268 CNS 84% | SF-295 CNS 77.7% | SF-539 CNS 100% | UACC-257 melanoma 87.8% | M14 melanoma 103%

CCOC(=O)c1c(C)nc2ccccc2c1/C=C/c1ccc(OC)cc1
inactive: NCI-H23 lung 46.3% | NCI-H226 lung 61.8% | NCI-H322M lung 95.8% | HOP-62 NSCLC 71.8% | NCI-H460 lung 78.1% | HOP-92 NSCLC 44.5% | NCI-H522 lung 53.5% | A549/ATCC NSCLC 57.6% | 786-0 renal 77.8% | COLO 205 colon 83.6% | DU-145 prostate 93.1% | K-562 leukemia 42% | MALME-3M melanoma 87% | MDA-MB-231 breast 74.6% | RXF 393 renal 91.3% | SF-268 CNS 78% | SF-295 CNS 58.8% | SF-539 CNS 85.3% | UACC-257 melanoma 74% | M14 melanoma 70.5%
